# PubChem BioAssay
# Activity calls are given as the source filed them.
# Columns and labels:
# [1] = biological target: Albumin (Bos taurus) (UniProt P02769); assay: bovine serum albumin binders on microarray, profiling panel, artefact control for SMM control protein annotation, biochemical, small-molecule microarray, Alexa647 label, 635/667 nm fluorescence (AID 1118); settings: BSA-A647 binding, fluorescence 635 nm, higher = more signal;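 further: score merges 667 nm emission intensity and signal-to-noise per printed compound spot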
# [2] = small-molecule microarray binders of probe aXIP, primary screen, biochemical, NeuroSMM set, 635/667 nm fluorescence (AID 1119); settings: higher = more signal, called active from +8 up or from −8 down;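 further: probe is the protein aXip251-270 applied at 1 µg/mL to compound-printed slides; binding of probe to printed compounds measured as 667 nm fluorescence plus signal to noise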
# [3] = small-molecule binders of probe aNOTCH3, primary screen, biochemical, small-molecule microarray, 635/667 nm fluorescence (AID 1120); settings: higher = more signal;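 further: probe is a biotin-tagged antibody raised against NOTCH3 rather than NOTCH3 protein; score merges spot fluorescence near 667 nm with spot signal to noise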
# [4] = small-molecule binders of probe aNOTCH2, primary screen, biochemical, small-molecule microarray, 635/667 nm fluorescence (AID 1121); settings: higher = more signal;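 further: score merges feature fluorescence read at 667 nm with its signal to noise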
# [5] = biological target: Carbonic anhydrase 2 (Homo sapiens) (UniProt P00918); assay: CAII small-molecule binders, profiling panel, biochemical, small-molecule microarray, Alexa647-labelled CAII (AID 1122); settings: CAII-A647 binding fluorescence, higher = more signal
# [6] = COS7 lysate on small-molecule microarray, probe aHis, 635 nm (AID 1123); settings: COS7 cell lysate, fluorescence, higher = more signal;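 further: z-score combines 667nm fluorescence intensity with signal-to-noise per printed compound spot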
# [7] = compound binding in COS7 lysate, probe aLAP1, primary screen, cell lysate, small-molecule microarray (AID 1124); settings: probe aLAP1, fluorescence, higher = more signal;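 further: lysate comes from COS7 cells expressing LAP1 and is applied at 0.3 µg/mL; score merges spot fluorescence near 667 nm with signal-to-noise over triplicate slides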
# [8] = system: Sam68 (KHDRBS1); assay: Sam68 small-molecule binders, primary screen, biochemical, small-molecule microarray, 635 nm fluorescence (AID 1125); settings: small-molecule microarray binding, higher = more signal;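 further: score merges 667 nm channel intensity with signal to noise over triplicate slides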
# [9] = system: Chordin-like protein 2 (CHRDL2); assay: CHRDL2 small-molecule binders, primary screen, biochemical, small-molecule microarray, 635 nm fluorescence (AID 1126); settings: small-molecule microarray binding, fluorescence 635 nm; higher = more signal;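 further: printed compound slides probed with Chrdl2 protein at 4 µg/mL for 1 h at 4 C; score merges 667 nm emission intensity with signal to noise over three replicate slides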
# [10] = biological target: Concanavalin-A (Canavalia ensiformis) (UniProt P02866); assay: ConA small-molecule binders, primary screen, artefact control for SMM control protein annotation, biochemical, small-molecule microarray, Alexa647 label, 635 nm (AID 1127); settings: ConA-A647 binding fluorescence, higher = more signal;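 further: z combines 667 nm emission intensity with signal-to-noise across three replicate slides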
# [11] = anti-His antibody binders, primary screen, artefact control for SMM control protein annotation, biochemical, small-molecule microarray, 635 nm fluorescence (AID 1128); settings: anti-His Alexa647 antibody binding, higher = more signal;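 further: score merges feature fluorescence with signal-to-noise for each printed compound spot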
# [12] = system: Human papillomavirus type 1a E7 protein (residues 1-88); assay: HPV1a E7 small-molecule binders, primary screen, biochemical, small-molecule microarray, residues 1-88, 635 nm (AID 1129); settings: small-molecule microarray binding, fluorescence 635 nm; higher = more signal
# [13] = biological target: Focal adhesion kinase 1 (Homo sapiens) (UniProt Q05397); assay: small-molecule microarray binders of FAK, primary screen, biochemical, 635/667 nm fluorescence, BSA, DTT (AID 1130); settings: PTK2 binding, 635 nm fluorescence, higher = more signal;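 further: composite of spot emission at 667 nm and signal to noise over triplicate slides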
# [14] = system: Fibrinogen (Alexa647-labelled); assay: fibrinogen binders on compound microarrays, profiling panel, artefact control for SMM control-protein annotation, biochemical, small-molecule microarray, 635/667 nm fluorescence (AID 1131); settings: fibrinogen-A647 binding fluorescence, higher = more signal;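 further: z-score merges 667 nm fluorescence with per-spot signal-to-noise over triplicate slides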
# [15] = biological target: Follistatin (Homo sapiens) (UniProt P19883); assay: follistatin binders on small-molecule microarrays, primary screen, biochemical, small-molecule microarray, 635/667 nm fluorescence (AID 1132); settings: FST binding, 635 nm fluorescence, higher = more signal
# [16] = biological target: Fibroblast growth factor 2 (Homo sapiens) (UniProt P09038); assay: FGF2 binders on small-molecule microarrays, primary screen, biochemical, small-molecule microarray, 635/667 nm fluorescence (AID 1133); settings: small-molecule microarray binding, FGF2, fluorescence 635/667; higher = more signal
# [17] = mitochondrial membrane potential change in A549 cells, profiling panel, cell-based, JC-1 fluorescence, basal, 24 h, 100 nL (AID 1138); settings: higher = more signal;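 further: A549 lung adenocarcinoma cells under basal conditions with no added stimulus; test concentration not given here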
# [18] = system: Lefty1; assay: Lefty1 binders on small-molecule microarrays, primary screen, biochemical, small-molecule microarray, 635/667 nm fluorescence (AID 1139); settings: small-molecule microarray binding, fluorescence 635/667; higher = more signal
# [19] = system: wheat germ agglutinin (Triticum aestivum), Alexa647-labelled; assay: wheat germ agglutinin binders on compound microarrays, profiling panel, artefact control for SMM control-protein annotation, biochemical, small-molecule microarray, 635/667 nm fluorescence (AID 1140); settings: WGA-A647 binding, 635 nm fluorescence, higher = more signal;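 further: score merges 667 nm feature emission with signal to noise over triplicate slides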
# [20] = biological target: Luciferin 4-monooxygenase (Photinus pyralis) (UniProt P08659); assay: firefly luciferase enzyme inhibitors, primary screen, biochemical, luminescence, purified enzyme, 2006 set (AID 1141); settings: SteadyGlo luminescence, 30 min, higher = more signal, called active from +8 up or from −8 down;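 further: cell-free assay with purified firefly luciferase at 100 ng per well in PBS; test concentration not given here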
# Sequence of Luciferin 4-monooxygenase (Photinus pyralis) (P08659 whole entry, looked up): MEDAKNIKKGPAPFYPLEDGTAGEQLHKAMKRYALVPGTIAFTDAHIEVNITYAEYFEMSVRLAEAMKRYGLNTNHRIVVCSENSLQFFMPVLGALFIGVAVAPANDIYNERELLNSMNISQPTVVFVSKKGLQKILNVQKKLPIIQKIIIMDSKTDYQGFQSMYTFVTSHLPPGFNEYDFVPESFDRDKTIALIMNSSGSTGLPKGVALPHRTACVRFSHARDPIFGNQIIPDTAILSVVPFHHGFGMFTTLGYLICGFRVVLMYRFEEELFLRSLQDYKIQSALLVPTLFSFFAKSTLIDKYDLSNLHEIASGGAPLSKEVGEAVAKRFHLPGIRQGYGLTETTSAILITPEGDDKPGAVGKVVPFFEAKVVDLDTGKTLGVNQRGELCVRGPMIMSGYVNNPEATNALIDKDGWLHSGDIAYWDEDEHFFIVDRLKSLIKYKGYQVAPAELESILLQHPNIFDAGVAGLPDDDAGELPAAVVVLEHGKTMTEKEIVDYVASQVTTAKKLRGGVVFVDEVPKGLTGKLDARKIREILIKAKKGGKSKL
# Sequence of Follistatin (Homo sapiens) (P19883 whole entry, looked up): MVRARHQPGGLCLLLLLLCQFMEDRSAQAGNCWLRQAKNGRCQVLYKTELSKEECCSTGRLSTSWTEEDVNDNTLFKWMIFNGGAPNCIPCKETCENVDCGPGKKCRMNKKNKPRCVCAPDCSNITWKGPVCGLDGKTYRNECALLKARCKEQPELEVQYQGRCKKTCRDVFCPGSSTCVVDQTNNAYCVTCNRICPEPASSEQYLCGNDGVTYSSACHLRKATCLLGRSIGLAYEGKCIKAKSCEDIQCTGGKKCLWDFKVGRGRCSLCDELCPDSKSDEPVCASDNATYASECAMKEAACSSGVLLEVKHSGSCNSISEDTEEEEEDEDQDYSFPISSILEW
# Sequence of Fibroblast growth factor 2 (Homo sapiens) (P09038 whole entry, looked up): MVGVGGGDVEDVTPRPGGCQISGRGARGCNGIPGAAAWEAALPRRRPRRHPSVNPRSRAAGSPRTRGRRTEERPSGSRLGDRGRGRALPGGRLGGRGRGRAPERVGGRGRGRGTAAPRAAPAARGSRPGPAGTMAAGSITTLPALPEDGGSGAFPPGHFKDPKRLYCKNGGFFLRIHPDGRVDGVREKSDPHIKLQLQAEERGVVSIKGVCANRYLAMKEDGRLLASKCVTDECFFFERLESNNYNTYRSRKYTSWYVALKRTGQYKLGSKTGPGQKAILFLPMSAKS
# Sequence of Concanavalin-A (Canavalia ensiformis) (P02866 whole entry, looked up): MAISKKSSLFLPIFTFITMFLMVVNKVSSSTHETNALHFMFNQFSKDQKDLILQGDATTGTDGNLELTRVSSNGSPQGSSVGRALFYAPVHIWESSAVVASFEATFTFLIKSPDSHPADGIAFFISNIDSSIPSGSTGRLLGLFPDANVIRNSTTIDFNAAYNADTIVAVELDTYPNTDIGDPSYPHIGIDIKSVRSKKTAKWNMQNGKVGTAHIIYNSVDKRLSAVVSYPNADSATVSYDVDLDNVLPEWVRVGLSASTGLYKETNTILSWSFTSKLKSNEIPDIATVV
# Sequence of Focal adhesion kinase 1 (Homo sapiens) (Q05397 whole entry, looked up): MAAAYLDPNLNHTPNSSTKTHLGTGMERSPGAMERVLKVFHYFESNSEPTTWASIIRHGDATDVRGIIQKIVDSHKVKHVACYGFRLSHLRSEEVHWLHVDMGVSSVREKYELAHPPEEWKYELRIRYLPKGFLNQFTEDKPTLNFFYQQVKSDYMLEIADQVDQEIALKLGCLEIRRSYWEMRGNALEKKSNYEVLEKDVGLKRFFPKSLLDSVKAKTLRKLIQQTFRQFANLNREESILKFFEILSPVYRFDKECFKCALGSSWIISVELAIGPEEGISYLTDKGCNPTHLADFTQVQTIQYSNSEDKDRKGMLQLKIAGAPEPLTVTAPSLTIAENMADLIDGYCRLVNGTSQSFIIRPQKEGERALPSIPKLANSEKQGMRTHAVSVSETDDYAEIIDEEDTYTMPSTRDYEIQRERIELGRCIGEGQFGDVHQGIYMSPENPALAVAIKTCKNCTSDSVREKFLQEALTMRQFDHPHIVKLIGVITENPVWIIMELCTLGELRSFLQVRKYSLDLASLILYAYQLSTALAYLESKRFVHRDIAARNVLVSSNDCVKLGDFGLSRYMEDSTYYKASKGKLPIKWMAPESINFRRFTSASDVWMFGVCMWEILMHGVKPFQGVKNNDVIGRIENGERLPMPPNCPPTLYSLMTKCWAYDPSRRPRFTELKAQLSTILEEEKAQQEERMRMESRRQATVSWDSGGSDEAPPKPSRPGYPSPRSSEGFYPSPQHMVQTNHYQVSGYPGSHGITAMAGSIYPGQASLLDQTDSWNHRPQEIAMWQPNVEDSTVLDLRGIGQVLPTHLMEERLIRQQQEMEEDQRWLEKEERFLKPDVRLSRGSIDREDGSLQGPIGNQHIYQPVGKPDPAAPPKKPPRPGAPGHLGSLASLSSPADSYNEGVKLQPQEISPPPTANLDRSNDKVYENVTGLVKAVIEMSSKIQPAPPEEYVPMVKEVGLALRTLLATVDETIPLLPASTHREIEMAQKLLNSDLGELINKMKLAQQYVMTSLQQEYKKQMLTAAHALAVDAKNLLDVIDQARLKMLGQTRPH
# Sequence of Albumin (Bos taurus) (P02769 whole entry, looked up): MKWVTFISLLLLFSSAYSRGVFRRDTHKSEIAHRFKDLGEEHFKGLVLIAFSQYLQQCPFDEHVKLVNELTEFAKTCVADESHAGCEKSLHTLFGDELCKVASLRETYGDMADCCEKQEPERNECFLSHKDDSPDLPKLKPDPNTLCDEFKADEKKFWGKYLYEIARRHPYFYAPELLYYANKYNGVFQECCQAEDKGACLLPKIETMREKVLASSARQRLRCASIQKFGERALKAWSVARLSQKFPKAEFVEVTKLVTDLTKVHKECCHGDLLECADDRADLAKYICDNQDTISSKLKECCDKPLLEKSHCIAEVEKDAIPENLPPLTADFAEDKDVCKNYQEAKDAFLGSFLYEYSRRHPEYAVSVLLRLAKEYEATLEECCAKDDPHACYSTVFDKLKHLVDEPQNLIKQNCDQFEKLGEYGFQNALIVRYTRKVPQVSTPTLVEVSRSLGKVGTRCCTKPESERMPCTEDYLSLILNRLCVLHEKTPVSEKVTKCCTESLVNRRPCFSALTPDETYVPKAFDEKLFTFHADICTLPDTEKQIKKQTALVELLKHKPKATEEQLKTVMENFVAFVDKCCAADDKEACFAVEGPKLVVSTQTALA
Structure (SMILES),composite z-score [1],composite Z-score [2],composite z-score [3],composite z-score [4],composite z-score [5],composite z-score [6],composite z-score [7],composite z-score [8],composite z-score [9],composite z-score [10],composite z-score [11],composite z-score [12],composite z-score [13],composite z-score [14],composite z-score [15],composite z-score [16],z-score [17],composite z-score [18],composite z-score [19],z-score [20]
C=C(COC)C(=O)CC[C@H](OC(C)=O)c1ccccc1OCCO,-1.63,-0.743 (inactive),-0.0343,-0.115,0.662,0.0092,-0.325,0.176,-0.0471,-0.153,0.342,-0.538,0.253,-0.674,1.26,1.73,0.0429,1.13,-0.368,-1.61 (inactive)
CN(C)CCCC[C@@H]1NC(=O)[C@H]2C[C@@H](C(=O)NCCCCCCNC(=O)CS)[C@@H](c3cccc(OCCO)c3)N2C1=O,0.105,0.333 (inactive),-0.195,-0.105,0.249,1.01,0.586,0.378,-0.0352,0.847,1.17,0.593,0.292,0.511,0.52,1,0.115,-0.673,-0.115,0.117 (inactive)
Cc1ccc(S(=O)(=O)N2[C@@H](c3ccccc3)C(C(=O)O)=CC[C@H]2c2ccc(F)cc2)cc1,0.458,0.615 (inactive),-0.0044,-0.116,0.893,3.31,1.72,1.18,-1.09,-0.177,0.686,1.29,0.779,1.13,0.164,-1.34,-0.679,1.36,1.05,2.52 (inactive)
[N-]=[N+]=NCc1ccccc1[C@H]1OC(c2ccc(OCCCO)cc2)=N[C@@]1(CCS(=O)(=O)c1ccccc1)C(=O)NCCN1CCOCC1,0.888,0.516 (inactive),0.596,0.163,0.621,2.76,0.654,1.3,-0.222,0.944,1.35,1.27,0.907,1.04,0.777,0.188,0.577,-0.237,0.57,-3.06 (inactive)
CCCCCCc1nc(Cc2cc(OC)c(OC)c(OC)c2)c(C)c2c1[Si](C(C)C)(C(C)C)OC2,-0.287,0.108 (inactive),-0.13,-0.178,-0.0168,0.0854,-0.251,0.294,0.19,0.0356,0.0303,0.127,-0.38,-0.24,0.281,0.444,0.374,0.267,0.108,-0.123 (inactive)
CC1C2C(CCCO)=CC(C3C(=O)N(C(N)=O)C(=O)C23)N1Cc1cccc(OC(F)(F)F)c1 (stereo not given),1,0.649 (inactive),-0.068,-0.114,0.699,1.22,0.147,1.33,0.0627,-0.0715,0.632,1.11,0.314,0.646,0.0794,0.438,-0.341,0.216,0.576,-0.0224 (inactive)
O=C1O[C@@H](c2ccccc2)[C@@H](c2ccccc2)N2[C@@H](c3ccc(OCCO)cc3)[C@]3(C(=O)Nc4ccc(C#CC5=CCCCC5)cc43)[C@@H](C(=O)Nc3nc4ccccc4s3)[C@H]12,-0.01,0.159 (inactive),0.674,-0.42,0.303,1.14,-0.142,1.28,0.163,1.07,0.22,0.525,-0.0302,0.99,0.593,1.25,-2.31,0.547,0.453,-2.64 (inactive)
COc1ccc(C(=O)Nc2ccc(CN3C(=O)[C@@]4(O[C@@H](CC(=O)N(CCO)Cc5ccccc5)[C@H]([Si](C)(C)c5ccc(OC)cc5)[C@H]4C)c4ccccc43)cc2)cc1,0.469,0.226 (inactive),-0.222,-0.172,0.294,0.678,-0.294,0.0422,1.01,1.1,0.757,0.066,0.385,0.0715,0.35,0.936,-0.266,1.11,1.1,0.594 (inactive)
CCCCN1CC=CC23O[C@@H]4/C=C\CCC(C)OC(=O)C4[C@H]2C(=O)N(CCO)[C@@H]3C1=O (stereo not given in full),0.197,2.55 (inactive),-0.0745,-0.101,0.97,2.47,1.49,0.852,-0.789,-0.833,3.24,-0.424,0.548,-1.18,-0.531,-1.49,-0.145,0.0422,-0.169,1.1 (inactive)
O=C1O[C@H](c2ccccc2)[C@H](c2ccccc2)N2[C@H]1[C@@H](C(=O)N1CCN(c3ncccn3)CC1)[C@]1(C(=O)Nc3ccc(C#CC4(O)CCCCCC4)cc31)[C@H]2c1ccc(O)cc1,0.605,-0.019 (inactive),0.0556,-0.162,0.673,1.28,0.329,1.31,-0.0362,0.946,1.75,1.2,0.62,0.902,0.951,0.89,1.36,0.58,1.06,-1.63 (inactive)
COC(=O)c1c2oc(c1C(=O)OC)C(=O)N[C@H](Cc1ccccc1)Cn1cc(nn1)C1(CCCCC1)NC(=O)N[C@H](CO)CC2,0.264,0.605 (inactive),-0.0113,-0.15,0.765,0.856,0.474,0.0112,-0.2,-1.71,0.633,-0.594,0.714,-0.252,-0.328,0.94,-0.318,0.114,0.722,0.181 (inactive)
